# Shown are actives, neighbours in structure and some others; about 11% of the full set was active somewhere.
# CBFb-RUNX1 inh = blocks binding between human CBF-beta and RUNX1; AlphaScreen CBFb-His/RUNX1-biotin binding, biochemical; Potency, µM (series often up to 59.8 µM), for inactives: top-dose activity, negative = inhibition, actives largely listed as inhibitors; 230,000 tested, under 10 active; AID 1477; further: % of control where 0% means no effect
#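 Room-temperature protein-protein interaction test with 30 nM each of His-tagged CBF-beta and biotinylated RUNX1, 15 min with compound, then 90 min with nickel plus streptavidin beads. Signal read in AlphaScreen mode.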
# ALDH1A1 block = ALDH1A1 (human) enzyme inhibition; P00352; Purified ALDH1A1, NADH fluorescence, propionaldehyde substrate; Potency, µM (highest dose often 75.3 µM), without a hit: top-dose activity, negative = inhibition, usual class: inhibitors; hit rate 7.3% among 220,000; AID 1030; active means well fitted inhibition curve with a large enough effect, not every such curve was filed as active; inconclusive means small, poorly fitted or top-dose-only effect, or another doubt; inactive means no such curve, though single readings can be large or run the other way;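 further: potency means the concentration at half of the fitted maximal effect; plate controls were no enzyme wells and a reference inhibitor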
# Target sequence (P00352 whole entry, looked up): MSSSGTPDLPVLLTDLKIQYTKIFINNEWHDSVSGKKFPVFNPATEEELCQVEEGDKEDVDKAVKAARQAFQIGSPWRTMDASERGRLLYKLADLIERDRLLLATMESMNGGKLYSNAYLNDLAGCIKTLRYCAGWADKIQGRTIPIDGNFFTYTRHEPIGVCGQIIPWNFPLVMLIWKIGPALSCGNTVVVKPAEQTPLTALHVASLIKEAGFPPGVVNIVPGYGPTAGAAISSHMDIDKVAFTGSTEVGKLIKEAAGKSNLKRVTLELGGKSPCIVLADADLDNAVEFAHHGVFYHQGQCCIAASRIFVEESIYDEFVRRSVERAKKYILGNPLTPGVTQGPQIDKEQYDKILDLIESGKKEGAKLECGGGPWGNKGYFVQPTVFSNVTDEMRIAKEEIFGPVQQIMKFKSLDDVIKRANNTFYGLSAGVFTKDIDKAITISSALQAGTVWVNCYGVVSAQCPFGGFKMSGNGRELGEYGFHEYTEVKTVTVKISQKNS
# HTT ATP protect = cytoprotection in Huntington HTT-Q103 PC12 cell model; PC12 HTT-Q103 induced, cytoprotection, ATP luminescence, 40 h; Potency, µM (titrated, usually from 56.4 µM), inactives show cytoprotection (ATP increase), most hits filed as activators; hit rate 0.14% among 230,000; AID 1471; further: potency means the concentration at half of the fitted maximal effect; % of control where 0% means no effect; nearly all actives have a fitted effect of over 45% in size
#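 PC12 cells stably carrying ecdysone-inducible Htt exon 1 (Q103)–GFP were induced with 100 nM tebufenozide (final) alongside library compounds in a dose series. Cytoprotection was scored as retained ATP by ATPlite luminescence.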
# PNC inhibitor = blocks assembly of the perinucleolar compartment; PC3M PTB-GFP, PNC prevalence imaging, 16 h; active compounds read low; activity change (PNC), negative = inhibition, % at 10 µM; hit rate 3.1% among 140,000; AID 2417;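 active means readout at or below -70, meaning at least 70% loss of cells showing the perinucleolar compartment, a nuclear body marking cancer cells; inconclusive means readout between -30 and a set limit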;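 further: plate controls were DMSO wells for no effect and camptothecin positive control wells for full effect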
#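 Compounds are pinned in duplicate onto adhered PC3M cells stably expressing GFP-tagged PTB and incubated 16 h at 37 C. Cells are then fixed, nuclei stained with Hoechst, and PNC-positive cells counted.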
# HttQ103 aggreg = inhibitors of mutant huntingtin aggregate formation in PC12 cells; PC12 HttQ103-GFP aggregates, Acumen cytometry, 40 h; Potency, µM (doses to about 46.1 µM), for the others: at the top dose activity change, negative = inhibition, hits mostly inhibitors; hit rate 1.1% among 220,000; AID 1688; further: potency means the concentration at half of the fitted maximal effect; on the % scale 0 is the no-effect control and ±100 the full control effect; nearly all actives have a fitted effect of over 60% in size
#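 Aggregates are detected as GFP objects 1–25 µm with signal 6 STDEV over background in lysates of induced PC12 cells. These carry Huntingtin exon 1 with 103 glutamines fused to GFP under an ecdysone promoter; compounds titrated.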
# HPGD inh = blocks human HPGD enzyme activity. Potency, µM, for inactives: top-dose activity change, negative = inhibition, most hits filed as inhibitors. P15428. purified HPGD, NADH fluorescence kinetic, PGE2 substrate. hit rate 4.3% among 150,000; active means well fitted inhibition curve with a large enough effect, not every such curve was filed as active; inconclusive means small, poorly fitted or top-dose-only effect, or another doubt; inactive means no such curve, though single readings can be large or run the other way; further: potency means the concentration at half of the fitted maximal effect; on the % scale 0 is the no-effect control and ±100 the full control effect
# Target sequence (P15428 whole entry, looked up): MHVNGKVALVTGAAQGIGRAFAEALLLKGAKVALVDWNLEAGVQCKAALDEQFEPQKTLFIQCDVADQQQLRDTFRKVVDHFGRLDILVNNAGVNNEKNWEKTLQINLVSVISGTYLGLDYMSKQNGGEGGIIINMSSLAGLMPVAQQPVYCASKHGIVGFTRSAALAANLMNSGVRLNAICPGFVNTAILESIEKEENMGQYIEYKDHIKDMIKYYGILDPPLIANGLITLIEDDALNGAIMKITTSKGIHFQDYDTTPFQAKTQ
#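 NADH formation kinetics: reaction with 30 uM PGE2 and 1 mM NAD+ (final), 20 nM enzyme, Tris-HCl pH 8 with Tween 20, after 15 min compound preincubation at room temperature. Fluorescence change, last versus first of five reads.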
# * marks the source's active call; other numbers are inactive results; ? = inconclusive; / = not tested or not shown; [ ] = remark or other dose. Unless noted, the call rests on the fitted dose curve; in most records, active means well fitted curve in the direction sought with a large enough effect; inconclusive means small, poorly fitted or top-dose-only effect, or another doubt; inactive means no such curve, though single readings can be large; an effect the other way counts as inactive or inconclusive.
SMILES,CBFb-RUNX1 inh,ALDH1A1 block,HTT ATP protect,PNC inhibitor,HttQ103 aggreg,HPGD inh
COc1ccc(-c2nc3cnc(N4CCN(C)CC4)nc3n(-c3ccc(OC)cc3)c2=O)cc1,/,?,-12%,/,/,/
CCCn1c(CNc2ccccc2O)nc2ccccc21,-20%,13µM*,-11%,9,?,-3%
Cc1nnc(SCC(=O)N2CCC(C(=O)Nc3nccs3)CC2)n1Cc1ccccc1,10%,-1%,6%[10 µM],-7,6%,-3%
COc1cc(Cl)nn(-c2ccccc2)c1=O,0%,-1%,8%[10 µM],?,7%,-12%
Cn1cccc1C(=O)N1CCC[C@@]2(CCN(C(c3ccccc3)c3ccccc3)C2)C1,/,-6%,-40%,/,/,-3%
O=S(=O)(c1ccccc1)N1CCC[C@@]2(CCN(c3ccncc3)C2)C1,/,5%,?,/,/,6%
COc1cccc(Nc2ncc3nc(C)c(=O)n(C[C@H]4CCCO4)c3n2)c1,/,12%,-202%,/,/,/
CC(C)Oc1ccc(/C(O)=C2/C(=O)C(=O)N(CCN3CCOCC3)C2c2ccccc2)cc1 (configuration not stated),13%,22µM*,-7%,-17,2%,-16%
CCn1c(-c2ccc(N(C)C)cc2)nc2ccccc21,-10%,?,-97%,-1,10µM*,?
CCOC(=O)C1=C(C)Nc2ccccc2N=C1NC(=O)/C=C/c1ccc(OC)cc1OC,-6%,20µM*,-19%,/,30%,/
C=CCNC(=O)N1CCc2nc(COc3ccccc3)c3c(c2C1)CO[C@@H](C)C3,3%[13.1 µM],16%[13.5 µM],-25%[10 µM],/,/,3%
Cc1cc(C)cc(N2C(=O)CC(Sc3nnnn3-c3ccccc3)C2=O)c1 (configuration not stated),0%,14µM*,-70%,36,?,?
c1cnc(N2CC[N+]3(CCCC3)CC2)nc1,1%,5%,0%[0.074 µM],42,-7%,-15%
Oc1ccc2cc(SSc3ccc4cc(O)ccc4c3)ccc2c1,/,-44%,?,/,/,-25%
CN(C(=O)COC(=O)c1ccc2c(=O)n3c(nc2c1)CCC3)c1ccccc1,-5%,?,9%[10 µM],2,?,-25%
N=c1n(Cc2ccc(Cl)cc2)c2ccccc2n1CC(O)COc1ccccc1 (configuration not stated),-8%,10%,0%[10 µM],/,14µM*,/
CC(=O)Nc1nc(SCC(=O)NCc2ccc(F)cc2)[nH]c(=O)c1NC(=O)c1cccs1,11%,6%,-13%,/,-11%,/
O=Cc1ccc(OC(=O)c2cc(Cl)nc3ccccc23)cc1,14%,14µM*,23%[10 µM],-11,-22%,-30%
CC(C)CCNC(=S)Nc1ccc([N+](=O)[O-])cc1,-8%,?,30%[0.074 µM],-19,20µM*,-29%
CCOC(=O)OCC1C=C[C@H](c2cc(-c3ccccc3)ccc2O)C(c2ccc(C(C)=O)cc2)O1 (some centres not stated),0%[13.1 µM],6%[13.5 µM],?,/,/,/
C=CCSC1=C(C#N)C(c2ccccc2Cl)CC(=O)N1 (configuration not stated),-3%,25µM*,-1%,18,-14%,-14%
CCCN1C(=O)/C(=C\c2nc3ccccc3c(=O)[nH]2)c2ccccc21,-8%,4.5µM*,-6%[10 µM],/,-19%[9.22 µM],/
c1ccc2c(CN3CCCCC3)csc2c1,-3%,3%,/,-2,2%,3%
CC1CCCCC1NC(=O)COC(=O)c1ccc2c(c1Cl)C(=O)c1ccccc1C2=O (configuration not stated),-5%,-16%,-12%[10 µM],8,-10%,16µM*
COC(=O)[C@@H]1C[C@@H]2CC[C@@H](O)C[C@@H]2N1Cc1ccc(-c2ccccc2)cc1,10%,-2%,-9%,/,/,-7%
SMILES,CBFb-RUNX1 inh,ALDH1A1 block,HTT ATP protect,PNC inhibitor,HttQ103 aggreg,HPGD inh
O=C(Nc1nccs1)c1sc2cc(Cl)ccc2c1Cl,2%,?,-11%,57,-21%,?
CC(C)NC(=O)c1ccc2c(=O)n(C3CCCC3)c(=S)[nH]c2c1,-1%,0.45µM*,-7%,?,21%,-5%
COC1C(O)C(CO)OC1n1cnc2c(NC3CCCCC3)ncnc21 (configuration not stated),6%,/,/,/,/,/
CCCNc1nc(C)cc(-c2cc(C(=O)NCc3ccccc3)on2)n1,20%,/,5%[10 µM],/,-43%[9.22 µM],/
Cc1nc(NCCNC(=O)c2ccco2)c2c(C)c(C)sc2n1,?,14µM*,11%,14,-18%,-17%
O=C(Nc1ccc(S(=O)(=O)Nc2ncccn2)cc1)c1ccc2ncsc2c1,8%,7.1µM*,-7%[10 µM],/,7%[9.22 µM],/
COc1ccccc1CN1CCCC2(CCN(S(=O)(=O)c3ccccc3)CC2)C1,/,2%,-67%,/,/,-3%
CC(C)(C)C1=C[C@@H](CO)C[C@@H](CO)C1,5%,28µM*,-23%,?,-11%,-11%
COc1ccccc1-c1ccc2ncnc(NCCNC(C)=O)c2c1,/,?,-5%,/,/,/
COCCCn1c(SCc2cc(=O)[nH]c3ccccc23)nnc1-c1ccco1,3%,?,1%,7,-27%,5%
CCCn1c(NCc2cccc(OC)c2O)nc2ccccc21,-5%,6.3µM*,1%[10 µM],?,12%,4%
Nc1ccc(C(=O)Nc2ccc3nc(-c4cccnc4)[nH]c3c2)cc1,1%,4%,-32%,18,-11%,-2%
COc1ccccc1-c1c(-c2ccc(OCC(=O)NN)cc2O)n[nH]c1C(F)(F)F,1%,?,/,?,16%,-15%
Cc1oc2cc(OC(=O)c3ccco3)ccc2c(=O)c1-c1nc2ccccc2n1C,14%,?,/,-93*,29%,-25%
O=C(c1ccc(N2CCCCC2)c([N+](=O)[O-])c1)N(c1ccccn1)c1ccccn1,-5%,-13%,29%,/,-4%,/
CSc1nnc2c3c4c(sc3c(=O)n(-c3ccccc3)n12)CC(C)(C)OC4,2%,?,-26%,?,15%,-8%
CC(/C=N/n1c(COc2ccccc2)n[nH]c1=S)=C\c1ccccc1,-21%,?,5%,80,9%,5.6µM*
NC(=O)NCC(N)C(=O)O (configuration not stated),/,6%,/,/,/,-8%
CSc1ccc(C(=S)N2CCN(Cc3ccccc3)CC2)cc1,-21%,2.2µM*,32%,-8,-10%,?
CCn1c2ccccc2c(=O)c2ccccc21,2%,?,-8%[10 µM],/,-8%[9.22 µM],/
